Screening results from PubChem BioAssay.
Sfp inh: blocks B. subtilis Sfp PPTase activity. hit rate 3.5% among 310,000. AID 1490. Potency, µM, for the others: largest response in the series, negative = inhibition, actives largely listed as inhibitors. Q9F4F7. Biochemical Sfp PPTase activity, qHTS;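 further: the enzyme is Sfp with the accession as filed and its product quenches rhodamine fluorescence; 0% = enzyme reaction without inhibitor and -100% = no enzyme wells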
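Compounds were incubated with enzyme (final 15 nM) for 15 min at room temperature before substrate addition started the reaction. Fluorescence at 525 nm excitation, 598 nm emission was recorded immediately and after 30 minutes.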
HP1b binding inh: blocks HP1-beta chromodomain binding to methylated histone tails; P83916; AlphaScreen HP1-beta / biotin-H3K9me3 peptide binding; Potency, µM (top dose mostly 114 µM), for inactives: top-dose activity change, negative = inhibition, actives largely listed as inhibitors; hit rate 0.56% among 390,000; further: nearly all actives have a fitted effect of over 70% in size
Target sequence (P83916 whole entry, looked up): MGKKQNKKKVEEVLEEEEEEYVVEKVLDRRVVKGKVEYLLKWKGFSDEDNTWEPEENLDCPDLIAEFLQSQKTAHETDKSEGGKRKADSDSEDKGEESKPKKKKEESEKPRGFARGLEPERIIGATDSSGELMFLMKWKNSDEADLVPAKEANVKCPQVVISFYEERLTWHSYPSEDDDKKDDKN
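HP1-beta protein (50 nM final) preincubated 30 min at room temperature with biotinylated H3(1-18)K9me3 peptide (50 nM) in PBS pH 7.4, 0.01% Tween-20, then compound added for 30 min. AlphaScreen streptavidin donor/nickel chelate acceptor beads (10 ug/mL final), 30 min dark, luminescence read.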
JMJD2A Tudor: blocks the human JMJD2A Tudor domain. O75164. AlphaScreen JMJD2A-Tudor / H3K4me3 peptide binding. Potency, µM (top dose mostly 114 µM), inactives show at the highest dose activity change, negative = inhibition, actives largely listed as inhibitors. hit rate 4.4% among 390,000; further: on the % scale 0 is the no-effect control and ±100 the full control effect; nearly all actives have a fitted effect of over 50% in size
G9a block: G9a (human) methyltransferase inhibition; Q96KQ7; G9a H3K9 monomethylation, AlphaScreen, 2 h; Potency, µM (highest dose often 102 µM), for the others: at the highest dose activity, negative = inhibition, usual class: inhibitors; hit rate 8.8% among 350,000; AID 504332; further: on the % scale 0 is the no-effect control and ±100 the full control effect; nearly all actives have a fitted effect of over 75% in size
Target sequence (Q96KQ7 913-1193 limits assumed): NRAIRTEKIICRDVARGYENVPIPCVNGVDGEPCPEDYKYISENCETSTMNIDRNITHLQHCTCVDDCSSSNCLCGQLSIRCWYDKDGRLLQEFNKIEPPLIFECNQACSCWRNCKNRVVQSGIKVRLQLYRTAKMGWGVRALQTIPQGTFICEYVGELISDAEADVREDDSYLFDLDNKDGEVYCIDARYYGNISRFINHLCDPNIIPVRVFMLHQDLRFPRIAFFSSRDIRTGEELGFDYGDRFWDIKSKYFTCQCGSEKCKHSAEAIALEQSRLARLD
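Readings reflect AlphaScreen signal from monomethyl-H3K9 antibody detection. HMT at 20 nM; substrate b-H3K9 500 nM; cofactor SAM 20 uM; 2 h RT reaction; compounds tested as titrations in qHTS with 15 min preincubation.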
BAZ2B inh: inhibitors of human BAZ2B bromodomain; Q9UIF8; AlphaScreen BAZ2B-H3K14Ac peptide displacement; Potency, µM (top dose mostly 114 µM), without a hit: at the top dose activity change, negative = inhibition, most hits filed as inhibitors; hit rate 4.4% among 360,000; further: on the % scale 0 is the no-effect control and ±100 the full control effect; nearly all actives have a fitted effect of over 60% in size
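Compounds, titrated to a top concentration of 110 uM, were incubated 30 min at room temperature with preformed BAZ2B/acetyl-K14 H3 peptide complex (50 nM each). Proximity signal was measured by AlphaScreen after 20 min with beads.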
L3MBTL1 block: inhibitors of human L3MBTL1; Q9Y468; AlphaScreen L3MBTL1–H3K9me1 peptide binding; hit rate 0.66% among 230,000; Potency, µM (highest dose often 57.1 µM), inactives show at the highest dose activity, negative = inhibition, hits mostly inhibitors; AID 485360; further: on the % scale 0 is the no-effect control and ±100 the full control effect; nearly all actives have a fitted effect of over 60% in size
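Read-out is AlphaScreen signal from streptavidin donor and nickel chelate acceptor beads (10 ug/mL final each) bridging L3MBTL1 (50 nM) and biotinylated K9-monomethylated H3(1-15) peptide (75 nM), after 30 min compound exposure at room temperature.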
Starred values were filed as active, the others as inactive; [ ] = another dose, or the depositor's remark. Hits are enriched below; roughly 12% of the tested compounds scored in any of these assays. The call rests on the fitted dose curve; in most records, active means well fitted curve in the direction sought with a large enough effect; inconclusive means small, poorly fitted or top-dose-only effect, or another doubt; inactive means no such curve, though single readings can be large; an effect the other way counts as inactive or inconclusive. Potency means the concentration at half of the fitted maximal effect.

Screening Cn1c(=O)c2c(nc(SCC(=O)O)n2Cc2cccc(C(F)(F)F)c2)n(C)c1=O returned Sfp inh 6%, HP1b binding inh 47%, JMJD2A Tudor -27%, G9a block 14µM*, BAZ2B inh 5% and L3MBTL1 block 8%.
`CCOC(=O)c1c(C)oc2c1c(CN1CCN(C(=O)OCC)CC1)c(O)c1ccccc12` gave Sfp inh -21%, HP1b binding inh -27%, JMJD2A Tudor inconclusive, G9a block 3.2µM*, BAZ2B inh inconclusive and L3MBTL1 block -15%.
`c1ccc(-c2cnc(CSc3ncnc4sccc34)o2)cc1` gave Sfp inh 50µM*, HP1b binding inh 89%, JMJD2A Tudor -1%, G9a block 14µM*, BAZ2B inh 5% and L3MBTL1 block 1%.
`Brc1ccc(-c2nnc(-c3ccccc3Br)o2)cc1` gave Sfp inh 50µM*, HP1b binding inh 47%, JMJD2A Tudor 16%, G9a block 57%, BAZ2B inh 112% and L3MBTL1 block -4%.
Screening Cc1cccc(N2CCN(C(=O)Cc3c(C(=O)O)c(C)cn3C)CC2C)c1 (centres undefined) returned HP1b binding inh 9%, JMJD2A Tudor -15%, G9a block -2%[59 µM] and BAZ2B inh -12%.
`Cc1cn(C2CC3OCC(NC(=O)C(Cc4ccccc4)NC(=O)OC(C)(C)C)C3O2)c(=O)[nH]c1=O` (centres undefined) gave Sfp inh 8%, HP1b binding inh 61% and JMJD2A Tudor -10%.
For Nc1cc(C(=O)O)c(N)c2c1C(=O)c1ccccc1C2=O the results were Sfp inh inconclusive, HP1b binding inh 14µM*, JMJD2A Tudor inconclusive, G9a block inconclusive and BAZ2B inh 14µM*.
COc1cccc(C2=CC(c3ccc(N(C)C)cc3)n3ncnc3N2)c1 (centres undefined) was read as Sfp inh inconclusive, G9a block 40µM*, BAZ2B inh 4% and L3MBTL1 block 29%.
Screening CC(=O)c1ccc(NC(=O)C2CCN(S(=O)(=O)c3ccc4[nH]c5c(c4c3)CCCCC5)CC2)cc1 returned HP1b binding inh 17%, JMJD2A Tudor -14%, G9a block -47%[59 µM] and BAZ2B inh -14%.
Screening CN(Cc1ccccc1)C(=O)c1ccc(CSc2nc3cccnc3n2Cc2ccccc2F)cc1 returned HP1b binding inh inconclusive, JMJD2A Tudor 5µM*, G9a block 4.5µM* and BAZ2B inh 25µM*.
NCCCCCc1nnc(SCc2ccc(F)cc2)o1 was read as HP1b binding inh 26%, JMJD2A Tudor -13%, G9a block 0%[59 µM] and BAZ2B inh -16%.
CCOC(=O)c1cc(-c2ccc(OC(F)F)cc2)nc2nc(SC)[nH]c(=O)c12 was read as Sfp inh 4%, HP1b binding inh 33%, JMJD2A Tudor -17%, G9a block 45µM*, BAZ2B inh -2% and L3MBTL1 block 7%.
Cc1cccc(NC(=S)NCCO)c1C was read as Sfp inh -5%, HP1b binding inh 31%, JMJD2A Tudor -3%, G9a block 15%[59 µM], BAZ2B inh 2% and L3MBTL1 block 4%.
`Cc1ccc2nc(CSc3nnc(Cc4cccs4)n3C3CCCCC3)cc(=O)n2c1` gave Sfp inh -2%, HP1b binding inh 46%, JMJD2A Tudor -27%, G9a block inconclusive, BAZ2B inh -2% and L3MBTL1 block 0%.
For O=S(=O)(Nc1cccc(C(F)(F)F)c1)c1cccnc1 the results were Sfp inh 20%, HP1b binding inh 27%, JMJD2A Tudor -24%, G9a block -10%[12.7 µM] and BAZ2B inh 2%.
Screening CCN(CC)CCCC(C)NC(=O)c1cccc(S(=O)(=O)N2CCc3ccccc32)c1 (centres undefined) returned Sfp inh 2%, HP1b binding inh -16%, JMJD2A Tudor -28%, G9a block 45µM*, BAZ2B inh -12% and L3MBTL1 block -4%.
For CCc1ccc[n+](-c2[nH]c(=O)sc2/C=N/NC([S-])=Nc2ccccc2)c1 the results were Sfp inh -21%, HP1b binding inh -38%, JMJD2A Tudor inconclusive, G9a block 22µM*, BAZ2B inh inconclusive and L3MBTL1 block -24%.
`CO/N=C\C[C@@H]1C=C[C@H](OC(C)=O)[C@H](COC(C)=O)O1` gave Sfp inh 4%.
Cc1cc(/C=C\c2nc(O)c([N+](=O)[O-])c(=O)[nH]2)c(C)n1-c1ccccc1 was read as Sfp inh -4%, HP1b binding inh inconclusive, JMJD2A Tudor 56µM*, G9a block 50µM*, BAZ2B inh 45µM* and L3MBTL1 block -24%.
For CCOC(=O)N1CCC(NC(=S)Nc2ccc3nc(N4CCN(C)CC4)cc(C)c3c2)CC1 the results were Sfp inh -3%, HP1b binding inh 15%, JMJD2A Tudor -15%, G9a block inconclusive and BAZ2B inh -16%.
CC(C)C(=O)NC(NC(=S)Nc1ccc(S(N)(=O)=O)cc1)C(Cl)(Cl)Cl (centres undefined) was read as Sfp inh -6%, HP1b binding inh 22%, JMJD2A Tudor -15%, G9a block 50µM*, BAZ2B inh -20% and L3MBTL1 block 12%.
For CCOc1ccccc1NC(=O)Cn1c(=O)n(Cc2ccccc2)c(=O)c2c(C)c(C)sc21 the results were HP1b binding inh 6%, JMJD2A Tudor -4%, G9a block -2%[59 µM] and BAZ2B inh -1%.
COc1ccc(C(=O)CSc2nnc(-c3ccco3)c(-c3ccco3)n2)cc1 was read as Sfp inh 8.9µM*, HP1b binding inh inconclusive, JMJD2A Tudor 22µM*, G9a block 8.9µM*, BAZ2B inh 20µM* and L3MBTL1 block inconclusive.
Screening Cc1cc(C)n(-c2nc3ccccc3nc2Nc2cccc(C)c2C)n1 returned HP1b binding inh 124%, JMJD2A Tudor 37%, G9a block 42%[59 µM] and BAZ2B inh 33%.
Screening CCOc1cc2nc(-c3ccc(OC)c(OC)c3)nc(N3CC(C)OC(C)C3)c2cc1OC (centres undefined) returned Sfp inh 1%, BAZ2B inh -3% and L3MBTL1 block -2%.
Screening CCC(C(=O)Nc1ccc(C(C)=O)cc1)n1c(C)c2cnn(-c3ccccc3)c(=O)c2c1C (centres undefined) returned HP1b binding inh 28%, JMJD2A Tudor -32%, G9a block 7%[59 µM] and BAZ2B inh -29%.
For O=C(Nc1ccc(C(F)(F)F)cc1)N1CCC(N2CCCCC2)CC1 the results were HP1b binding inh 22%, JMJD2A Tudor -12%, G9a block -2%[59 µM] and BAZ2B inh -3%.
